Screening results: PubChem, National Center for Advancing Translational Sciences (NCATS)
Only some compounds are listed: those with a hit (about 3% of all), similar ones and a draw of the others.
A549 tox-1: counter-screen for Nrf2 inhibitors: cytotoxicity in A549 cells. A549 ARE-Fluc cells, CellTiter-Fluor viability, 18-24 h. Potency, µM (top dose mostly 46 µM), inactives show at the top dose activity change, negative = cytotoxicity, actives largely listed as inhibitors. 0.16% of 390,000 active; further: on the % scale 0 is the no-effect control and ±100 the full control effect
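A549 ARE-Fluc cells in 5% FBS OPTI-MEM, 5000 cells/well, rested 2 h then exposed to compounds in concentration-response for 18-24 h at 37 °C. Viability by CellTiter-Fluor fluorescence (Ex 405/Em 525) after 30 min; luciferase luminescence (BugLite, 15 min, RT) read afterwards.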
GALK inh: galactokinase (human) inhibition; Potency, µM (doses to about 57.5 µM), without a hit: top-dose activity change, negative = inhibition, most hits filed as inhibitors; 0.007% of 270,000 active; Purified GALK, Kinase-Glo residual ATP luminescence; P51570; further: on the % scale 0 is the no-effect control and ±100 the full control effect
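5 nM enzyme, 35 uM ATP, 100 uM galactose, 20 mM HEPES pH8.0, 5 mM MgCl2; 1 h RT; residual ATP by Kinase-Glo Plus luminescence, qHTS format.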
Nrf2 block: Nrf2 pathway inhibition | A549 ARE-Fluc reporter, luciferase luminescence, 18-24 h | Potency, µM (doses to about 46 µM), inactives show at the top dose activity change, negative = inhibition, actives largely listed as inhibitors | 2.1% of 360,000 active; further: on the % scale 0 is the no-effect control and ±100 the full control effect; nearly all actives have a fitted effect of over 60% in size
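Cells were seeded and rested 2 h, then exposed to compounds for 18-24 h. CellTiter-Fluor was read first as a viability measure. BugLite was added 15 min before the final luminescent read of ARE-luciferase activity in A549 cells.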
Nrf2 ARE act: Nrf2 pathway activation. AREc32 ARE-luciferase reporter (MCF7-derived line), luminescence, 24 h. Potency, µM (top dose mostly 46.1 µM), inactives show top-dose activation, usual class: activators. 0.31% of 410,000 active; further: % of control where 0% means no effect; nearly all actives have a fitted effect of over 65% in size
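Luminescent ARE reporter assay in AREc32_Fluc cells: overnight plating at 37 deg C, 24 hr compound incubation, Steady-Glo added, 30 min RT before reading.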
TrxR1 inh: rat TrxR1 inhibition. recombinant rTrxR1, NADPH fluorescence consumption, selenite substrate. Potency, µM (titrated, usually from 114 µM), without a hit: at the top dose activity change, negative = inhibition, hits mostly inhibitors. 1% of 390,000 active. AID 588453; further: on the % scale 0 is the no-effect control and ±100 the full control effect; nearly all actives have a fitted effect of over 65% in size
Target sequence (O89049 whole entry, looked up): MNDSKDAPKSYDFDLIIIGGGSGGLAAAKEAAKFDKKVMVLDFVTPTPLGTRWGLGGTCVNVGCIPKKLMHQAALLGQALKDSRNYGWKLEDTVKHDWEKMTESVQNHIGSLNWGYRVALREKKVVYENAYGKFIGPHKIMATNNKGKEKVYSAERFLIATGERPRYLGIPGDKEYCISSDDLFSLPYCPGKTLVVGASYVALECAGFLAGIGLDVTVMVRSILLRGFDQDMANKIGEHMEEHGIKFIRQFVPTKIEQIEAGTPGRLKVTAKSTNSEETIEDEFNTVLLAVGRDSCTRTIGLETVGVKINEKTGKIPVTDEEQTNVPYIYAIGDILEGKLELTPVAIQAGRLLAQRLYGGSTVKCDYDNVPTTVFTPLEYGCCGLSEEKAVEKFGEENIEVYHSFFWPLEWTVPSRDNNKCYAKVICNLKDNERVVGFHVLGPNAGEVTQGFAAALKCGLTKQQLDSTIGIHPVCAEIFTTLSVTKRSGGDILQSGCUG
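Rat TrxR1 (90 nM in the dispensed reagent) was pre-reduced with 400 uM NADPH for 5 min at room temperature, then incubated with compound for 15 min. After 400 uM selenite was added, NADPH fluorescence (Ex 340/Em 450 nm) was followed for 8 min.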
TrxR1 substrate: rat thioredoxin reductase 1 substrate activity; O89049; 0.01% of 390,000 active; purified TrxR1 substrate turnover, NADPH consumption readout; Potency, µM (highest dose often 114 µM), without a hit: top-dose activity change, negative = substrate turnover; AID 588456; further: on the % scale 0 is the no-effect control and ±100 the full control effect; nearly all actives have a fitted effect of over 50% in size
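Rat TrxR1, dispensed at 90 nM, was prereduced with 400 uM NADPH (final) for 5 min at ~22 deg C, then incubated with compound 15 min before 400 uM selenite. A first-read NADPH fluorescence drop versus no-compound background flagged substrates.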
FLuc counter 3: firefly luciferase inhibition, Nrf2 hit validation | AID 720522 | shares compounds with Nrf2 block | 4% of 1,400 active | purified firefly luciferase, luminescence inhibition | Potency, µM (doses to about 57.5 µM), without a hit: at the highest dose activity change, negative = inhibition, hits mostly inhibitors; further: on the % scale 0 is the no-effect control and ±100 the full control effect; nearly all actives have a fitted effect of over 65% in size
A549 tox-2: A549 cytotoxicity, Nrf2 inhibitor counterscreen. A549 ARE-Fluc cells, cytotoxicity counterscreen. 2% of 1,400 active. AID 720523. shares compounds with Nrf2 block. Potency, µM (top dose mostly 46.1 µM), for inactives: at the top dose activity change, negative = cytotoxicity, usual class: inhibitors;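 further: cells exposed to compounds for 18 to 24 hours; on the % scale 0 is the no-effect control and ±100 the full control effect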
ARE-Fluc inh: Nrf2 inhibition confirmed, A549 ARE-luciferase. A549 ARE-firefly luciferase reporter, luminescence. shares compounds with Nrf2 block. AID 720524. Potency, µM (highest dose often 46.1 µM), for the others: top-dose activity change, negative = inhibition, most hits filed as inhibitors. 74% of 1,400 active; further: on the % scale 0 is the no-effect control and ±100 the full control effect; nearly all actives have a fitted effect of over 65% in size
The depositor's hits bear a star; ? = inconclusive; · = not tested or not shown; [ ] = dose if it differs, or a comment. The call rests on the fitted dose curve; in most records, active means well fitted curve in the direction sought with a large enough effect; inconclusive means small, poorly fitted or top-dose-only effect, or another doubt; inactive means no such curve, though single readings can be large; an effect the other way counts as inactive or inconclusive. Potency means the concentration at half of the fitted maximal effect.

SMILES | A549 tox-1 | GALK inh | Nrf2 block | Nrf2 ARE act | TrxR1 inh | TrxR1 substrate | FLuc counter 3 | A549 tox-2 | ARE-Fluc inh
c1ccc(-c2nnc(-c3ccccn3)nc2NC2CCCCC2)cc1 | ? | 0% | 1.8µM* | 5% | -8% | -9% | -14% | ? | 4.1µM*
CCOC(=O)C1=C(CSc2nc3ccccc3s2)NC(=O)NC1c1ccc(OC)cc1 (configuration not stated) | ? | 1% | 5.8µM* | 0% | 11% | 2% | -20% | ? | ·
Cc1c(Cl)cccc1NC(=O)Nc1nnc(N2CCCCCC2)s1 | 4% | · | -29% | -1% | 7% | -4% | · | · | ·
O=C(Nc1ccc(Oc2ccccc2)cc1)c1cnc2n(c1=O)CCS2 | -3% | 3% | ? | -1% | 3% | 14% | -15% | -2% | 2.3µM*
O=C1CCc2cc(S(=O)(=O)Nc3ccc4ncccc4c3)ccc2N1 | -10% | · | 0% | · | · | · | · | · | ·
CCOC(=O)c1sc2ccccc2c1OC(=O)c1ccccc1OC | -29% | 0% | 4.6µM* | 3% | 12% | -4% | -14% | -22% | ?
CCOc1ccc(N2C(=O)CC(Sc3nc4ccc(OCC)cc4s3)C2=O)cc1 (configuration not stated) | -2% | · | 32% | 0% | -9% | -7% | · | · | ·
COc1cc(OC)cc(-c2cc3nc(C)c(CCC(=O)O)c(C)n3n2)c1 | 0% | 1% | 1.5µM* | -5% | -12% | 8% | 11µM* | 4% | 2.6µM*
O=C(NCc1cccs1)c1nc2c(nnn2Cc2ccccc2Cl)c(=O)[nH]1 | ? | 0% | 5.8µM* | -1% | -17% | -14% | ? | ? | 2.1µM*
COc1ccc(N2C(=O)CC(Sc3nnnn3-c3ccc(F)cc3)C2=O)cc1 (configuration not stated) | ? | -2% | ? | -3% | ? | 3%[57.1 µM] | · | · | ·
CCOC(=O)c1cc(C(C)=O)c(=O)[nH]c1C | -2% | 9% | -1% | -1% | 8% | -1% | · | · | ·
CN(C)c1ccc(CNc2ncnc3sccc23)cc1 | -5% | 0% | 4.6µM* | 7% | -4% | -3% | -3% | -27% | 12µM*
COc1cccc(-n2cc(CN(C)Cc3nc(Cc4cccc(F)c4)no3)cn2)c1 | 9% | 1% | -13% | 0% | 18% | -4% | · | · | ·
CCN(Cc1cccc(S(=O)(=O)O)c1)c1ccc(C(=C2C=CC(=[N+](CC)Cc3cccc(S(=O)(=O)O)c3)C=C2)c2ccccc2S(=O)(=O)[O-])cc1 | · | · | · | · | -4% | -8% | · | · | ·
CCN(c1ccccc1)S(=O)(=O)c1ccc(C(=O)Nc2nnc(-c3ccco3)o2)cc1 | -22% | -3% | 5.2µM* | -2% | -18% | -14% | 1% | -26% | 5.2µM*
Cc1ccc(C(=O)n2nc(-c3cccnc3)nc2N)cc1 | -18% | 0% | 1.3µM* | -3% | 10% | -3% | -1% | 6% | 4.6µM*
Cc1ccc(C(=S)NCS(=O)(=O)c2ccc(C)cc2)cc1 | -2% | -5% | · | 0% | ? | 9% | · | · | ·
COC(=O)c1ccc(OC(=O)c2ccccn2)cc1 | -16% | -4% | -27% | 0% | 9%[57.1 µM] | 0%[57.1 µM] | · | · | ·
O=S(=O)(c1ccccc1Cl)N1CCCC1c1nc(-c2ccc(Cl)cc2)no1 (configuration not stated) | -15% | -4% | 5.8µM* | 2% | 12% | -2% | -8% | 10% | 13µM*
O=C1CSC(=S)N1/N=C/c1c(F)cccc1F | -12% | -6% | -8% | 5% | ? | 9% | · | · | ·
COc1ccccc1NS(=O)(=O)c1ccc(C(=O)N2CCN(c3ccccc3)CC2)cc1 | 1% | · | -23% | 0% | 37% | 0% | · | · | ·
COc1cc(OC)c(/C=C/c2cc(/C=C/c3c(OC)cc(OC)cc3OC)[n+](C)c3ccccc23)c(OC)c1 | · | · | · | · | -1% | 4% | · | · | ·
Cc1ccc(/C=C/c2onc(C)c2S(=O)(=O)N2CCC(C(=O)N3CCC(N(C)C(C)C)CC3)CC2)cc1 | -10% | · | · | 18% | 16%[57.1 µM] | 5%[57.1 µM] | · | · | ·
COc1ccc(OC(C)c2nc3ccccc3[nH]2)cc1 (configuration not stated) | -19% | · | 9.2µM* | 5% | 5% | -3% | -29% | 15% | -19%
CCOc1ccc(OCC)c(NC(=O)c2ccc(-c3ccccc3)s2)c1 | 2% | · | ? | 9% | -10% | 0% | · | · | ·
CCc1ccccc1OCC(=O)Nc1nc(-c2cccnc2)cs1 | ? | 1% | 7.3µM* | 5% | 8%[57.1 µM] | 3%[57.1 µM] | -19% | ? | ?
O=C1COc2ccc(-c3cc(-c4ccc(Cl)cc4)c4c(n3)-c3ccccc3OC4)cc2N1 | 12% | · | 8% | 0% | 22% | 14%[11.4 µM] | · | · | ·
CC1(C)COCN1S(=O)(=O)c1ccc(C(=O)Nc2nnc(-c3ccc(Cl)s3)o2)cc1 | ? | -3% | 6.3µM* | -1% | -20% | -15% | -15% | ? | 5.2µM*
CN(C)CCNc1ncnc2ccc(-c3ccc4c(c3)OCO4)cc12 | 6% | · | 0% | · | · | · | · | · | ·
